High-throughput results as filed in PubChem.
Rows were chosen to be rich in hits. Some 1.1% of all compounds tested hit in one or more screens of this group.
HDAC3 inhib: inhibitors of human histone deacetylase 3. 320,000 tested, 0.15% active. O15379. inhibition, % at 8.3 µM. recombinant HDAC3, fluorogenic peptide/trypsin coupled, fluorescence; in the data active means inhibition above about 26%, passing the limit was not always enough
NSD2 inh: blocks human histone methyltransferase NSD2; O96028; NSD2 peptide methylation, AlphaScreen, 120 min; inhibition, % at 12.5 µM; 310,000 tested, 0.54% active; AID 743445; in the data active means inhibition above about 50%
C-LANA FP: inhibitors of KSHV LANA C-terminal domain DNA binding; MBP-C-LANA/FAM-LBS DNA binding, fluorescence polarization; inhibition, % at 9 µM; 340,000 tested, 0.078% active;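 active means highest replicate inhibition at or above 60% at 9 µM, even if other replicates fall short; inactive means all replicates below 60% inhibition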;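 further: 0% = neutral control wells and 100% = 4 µM acridine orange control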
Glyco luc inh: blocks N-linked glycosylation in D54 reporter cells; D54 ERlucT glycosylation luciferase reporter, 24 h; percent of 100 nM tunicamycin response; reporter increase, % at 12.5 µM; 360,000 tested, 0.23% active; AID 588692;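 active means mean luciferase reporter signal, scaled so untreated is 0 and the glycosylation-blocking control 100, at or above a set limit in every replicate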;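 further: luciferase carries N-glycosylation sites so blocking glycosylation raises the light; 0% = median of neutral control wells and 100% = median of 100 nM tunicamycin wells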
Keap1-Nrf2 PPI: inhibitors of human Keap1-Nrf2 protein-protein interaction; Q14145; Keap1 Kelch-Nrf2 peptide fluorescence polarization, 1536-well; inhibition, % at 9.4 µM; 340,000 tested, 0.15% active; AID 504523; in the data active means inhibition above about 12%;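 further: human Keap1 Kelch domain with fluorescein labeled Nrf2 9mer peptide probe; 0% = neutral control wells and 100% = peptide positive control; higher means more block of Keap1 binding to Nrf2 peptide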
Casp6 inh: inhibitors of human caspase-6; P55212; purified caspase-6, Z-VEID-R110 cleavage fluorescence; inhibition, % at 12.5 µM; 350,000 tested, 0.53% active; AID 686996;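 active means mean inhibition across replicates at least about 35%, with every replicate also reaching that limit, limit read from the data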;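 further: 0% = median of neutral control wells and 100% = no fluorescence left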
Alpha artifact: interferes with AlphaScreen signal, flagging NSD2 false positives; shares compounds with NSD2 inh; AlphaScreen artifact counterscreen, preloaded methylated H4 peptide; AC35, µM (titrated, usually from 10 µM), for the others: at the top dose activity change, negative = signal loss; 1,500 tested, 9.4% active; AID 1053174; call rule not given here
* hit, by the source's call; · = no result shown; + = active, no number.

SMILES	HDAC3 inhib	NSD2 inh	C-LANA FP	Glyco luc inh	Keap1-Nrf2 PPI	Casp6 inh	Alpha artifact
COc1ccc(NC2=CC(c3ccccc3)N(c3ccc(OC)cc3)C2=O)cc1 (stereo unspecified)	0	-2	·	6	·	1	·
CCN(CC)C(=O)COC(=O)C1=NN(c2cc(C)ccc2C)C(=O)CC1	0	59*	1	6	1	-1	-5%
CCN(CC)CCCN(Cc1cc2cc3c(cc2[nH]c1=O)OCO3)C(=S)NCc1ccco1	-4	74*	-2	-2	-2	-8	-1%
COC(=O)c1cc(C)nc2c1C(=O)C(=O)C=C2N1CCOCC1	2	+	11	-20	-31	83*	-1%
C[C@@H]1CN([C@@H](C)CO)C(=O)c2cccc(NC(=O)NC3CCCCC3)c2O[C@H]1CN(C)Cc1ccc(Cl)c(Cl)c1	·	·	·	·	·	-4	·
O=C(NC1CCN(S(=O)(=O)c2ccc(Cl)cc2)CC1)c1cccnc1	0	28	1	3	-6	0	·
CC1CCCCN1C(=O)CCNC(=O)Cn1cnc2ccccc2c1=O (stereo unspecified)	5	94*	0	2	-1	-1	1%
O=C(COC(=O)c1cc(S(=O)(=O)N2CCOCC2)ccc1F)c1ccc[nH]1	0	69*	-2	3	3	·	-4%
O=C(NC1CCCC1)C(c1cccnc1)N(C(=O)c1csnn1)C1CC1 (stereo unspecified)	5	-1	-1	1	-1	·	·
CN(c1ccccc1)c1ncnc2c1ncn2C	·	122*	-2	1	-3	-4	-4%
Cc1cccc(Nc2nc(NCc3ccco3)nc(N)c2[N+](=O)[O-])c1	-2	96*	-1	-2	-3	4	-5%
CCOc1ccccc1NC(=O)C1CCCN1C(=O)c1cccs1 (stereo unspecified)	-1	108*	0	3	3	-3	-6%
C=CCN(CC=C)C(=S)Nc1ccc2nsnc2c1	-1	104*	-1	4	1	21	7%
COCc1cn(CC[C@@H]2CC[C@@H](NC(=O)Nc3ccc(Cl)cc3)[C@@H](CO)O2)nn1	·	·	·	·	·	2	·
COc1cccc2c1C(=N)c1c(O)c3c(c(O)c1C2=O)CC(O)(C(C)=O)CC3OC1CC(N)C(O)C(C)O1 (stereo unspecified)	·	56*	4	-3	5	·	8.5µM*
CC(C)NC(=O)N(C)C[C@@H]1Oc2ccc(NC(=O)CCN3CCOCC3)cc2CC(=O)N([C@@H](C)CO)C[C@H]1C	·	·	·	·	·	-1	·
COc1ccc(OC)c(C2CC(=O)N3CN(c4cccc(Cl)c4)CSC3=C2C#N)c1 (stereo unspecified)	5	·	1	0	-7	5	·
O=C(CN1CCN(S(=O)(=O)c2ccccc2F)CC1)Nc1ccnn1C1CCCC1	1	19	0	-1	-2	0	·
N=C(N)SCc1ccccn1	7	-2	1	3	-2	·	·
CCN(CC)CCCNc1ccc2ncn3c4ccc(O)cc4c(=O)c1c23	·	64*	147*	81*	108*	30	-3%
O=C(NCc1ccco1)Nc1cccc([N+](=O)[O-])c1	·	52*	0	0	0	·	-1%
C[C@@H]1CN([C@H](C)CO)C(=O)c2cc(-c3ccc(C(=O)N(C)C)cc3)cnc2O[C@H]1CN(C)Cc1ccc(C(=O)O)cc1	·	·	·	·	·	-1	·
CCCNC(=O)N(C)C[C@H]1Oc2cc(-c3cccnc3)ccc2S(=O)(=O)N([C@H](C)CO)C[C@@H]1C	·	·	·	·	·	1	·
CN1CCN(C(=O)C[C@H]2C[C@@H]3c4cc(NC(=O)Nc5ccc(C(F)(F)F)cc5)ccc4O[C@@H]3[C@@H](CO)O2)CC1	·	·	·	·	·	2	·
O=C(NNC(=S)Nc1ccccc1)c1ccco1	-5	119*	5	0	-2	·	-3%
SMILES	HDAC3 inhib	NSD2 inh	C-LANA FP	Glyco luc inh	Keap1-Nrf2 PPI	Casp6 inh	Alpha artifact
CCOc1ccc(CCNC(=O)C2CC=CCC2C(=O)OC(C)C)cc1OCC (stereo unspecified)	1	1	·	1	-7	·	·
CC1(C)CN(c2cccc(C#N)c2)C1=O	0	56*	3	2	0	-1	-3%
COC(=O)CCCC(=O)NC1CC(C)(C)Cc2c1cnn2-c1ccc(C)cc1 (stereo unspecified)	5	55*	1	1	-1	-1	-1%
CC1(C)C(=O)Nc2ccccc2N1C(=O)COC(=O)c1cccc(O)c1	3	-3	-1	2	-2	27	·
CCN1[C@@H]2c3ccc(-c4ccc(F)cc4)c(=O)n3C[C@@H]2[C@@H](CO)[C@@H]1C(=O)OC	·	·	·	·	·	3	·
CC(=O)c1cccc(NC(=O)c2csc(-n3nc(C)cc3C(F)(F)F)n2)c1	1	125*	-2	1	-6	·	1%
C=CCC[C@H](Cc1ccc(F)cc1)C(=O)OC[C@@H](Cc1c[nH]c2ccccc12)NC(=O)[C@H](CC=C)CC(=O)N(CCO)Cc1ccccc1	-1	·	0	-2	-4	-3	·
CN(C)C(=O)C[C@H]1C=C[C@@H](NC(=O)C2CC2)[C@@H](CO)O1	·	·	·	·	·	1	·
CC(C)NC(=O)Nc1ccc2c(c1)C(=O)N([C@@H](C)CO)C[C@H](C)[C@H](CN(C)Cc1ccc(C(F)(F)F)cc1)OCCCC[C@H](C)O2	·	·	·	·	·	0	·
CNC(=O)CSc1nc2c(c(=O)n(C)c(=O)n2C)n1Cc1ccc(C)cc1	14	-1	0	5	4	-1	·
Cc1ccc(S(=O)(=O)N2CCC(NC(=O)c3cccnc3)CC2)cc1Cl	3	63*	-2	6	-2	-1	-4%
CC1CCC2C(C1)c1sc(=O)[nH]c1SC2(C)C (stereo unspecified)	3	111*	0	-1	-1	·	-2%
CC(=O)N1CC=C2C(C#N)=C(N)C(C#N)(C#N)[C@H](c3ccoc3)[C@H]2C1	0	3	13	2	-7	·	·
CCOc1ccccc1N1CCN(C/C=C/c2ccc(N(C)C)cc2)CC1	1	69*	2	-1	2	·	9.2µM*
O=C(C[C@H]1CC[C@H]2[C@@H](COC[C@H](O)CN2S(=O)(=O)c2ccc(F)cc2)O1)N[C@@H]1CCN(Cc2ccccc2)C1	·	·	·	·	·	0	·
COc1cc(NC(=O)COC(=O)CNC(=O)c2ccc(C)cc2)c(C)cc1[N+](=O)[O-]	-1	59*	0	1	-3	2	-4%
CNCc1ccccc1Sc1ccc(O)c(O)c1	2	64*	1	-1	-21	7	-8%
C/C(CC(=O)Nc1ccccn1)=N\NC(=O)C(=O)Nc1cccc(Cl)c1C	-3	60*	-1	1	-2	·	-2%
COc1ccc(S(=O)(=O)Nc2cc(SCC(=O)O)c(O)c3ccccc23)cc1	4	121*	2	10	-44	93*	-6%
Cc1ccc(-c2csc3nc(CN(C)Cc4ccccc4)[nH]c(=O)c23)cc1	3	60*	-3	0	-26	5	2%
